We go through 1 sequence from article PMC7862700, “An all-to-all approach to the identification of sequence-specific readers for epigenetic DNA modifications on cytosine”.

Holding throughout (assay): DAPPL (digital affinity profiling via proximity ligation, sequencing); 10 mM Tris-HCl pH 7.5, 50 mM NaCl, 1 mM DTT, 4% glycerol, room temperature, 30 min; GST-TFs on glutathione beads, 16-mer random dsDNA library, 0.1% formaldehyde crosslink after washing; high values mean tight binding
For one assay, the target named is T1, FLI1 (Homo sapiens, UniProt Q01543 1-452).
T1 sequence: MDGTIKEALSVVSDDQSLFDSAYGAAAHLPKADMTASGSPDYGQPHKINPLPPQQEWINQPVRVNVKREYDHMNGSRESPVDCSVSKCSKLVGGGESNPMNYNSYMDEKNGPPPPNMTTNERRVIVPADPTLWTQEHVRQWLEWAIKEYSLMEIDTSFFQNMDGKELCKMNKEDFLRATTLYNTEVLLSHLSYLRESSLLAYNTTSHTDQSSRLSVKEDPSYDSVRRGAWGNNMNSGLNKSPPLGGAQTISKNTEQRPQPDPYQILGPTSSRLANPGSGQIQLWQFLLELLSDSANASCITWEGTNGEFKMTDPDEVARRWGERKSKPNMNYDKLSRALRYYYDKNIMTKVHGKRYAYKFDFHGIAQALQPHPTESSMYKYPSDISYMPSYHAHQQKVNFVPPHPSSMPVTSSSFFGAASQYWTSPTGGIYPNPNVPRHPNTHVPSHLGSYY
To be noted: protein: recombinant; tags: N-terminal GST; dsDNA, one strand shown. The essentials:
(§1)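 Beads coated with glutathione captured GST-fused human transcription factors that had been expressed in yeast, and the factors were then given DNA barcodes and pooled with a tag-only sample. The pools were incubated with 200 nmole of a random double-stranded 16-mer DNA library in Tris/NaCl/DTT/glycerol buffer for 30 min at room temperature, washed, crosslinked with 0.1% formaldehyde and proximity-ligated with BsaI/T4 ligase at 37 °C for 1 h. PCR amplification and Illumina NextSeq500 sequencing came last. Binding signal is each hexamer's read frequency for a factor divided by its frequency for the tag-only sample.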

Another assay has as its target T2, GABPA (Homo sapiens, UniProt Q06546 1-454).
T2 sequence: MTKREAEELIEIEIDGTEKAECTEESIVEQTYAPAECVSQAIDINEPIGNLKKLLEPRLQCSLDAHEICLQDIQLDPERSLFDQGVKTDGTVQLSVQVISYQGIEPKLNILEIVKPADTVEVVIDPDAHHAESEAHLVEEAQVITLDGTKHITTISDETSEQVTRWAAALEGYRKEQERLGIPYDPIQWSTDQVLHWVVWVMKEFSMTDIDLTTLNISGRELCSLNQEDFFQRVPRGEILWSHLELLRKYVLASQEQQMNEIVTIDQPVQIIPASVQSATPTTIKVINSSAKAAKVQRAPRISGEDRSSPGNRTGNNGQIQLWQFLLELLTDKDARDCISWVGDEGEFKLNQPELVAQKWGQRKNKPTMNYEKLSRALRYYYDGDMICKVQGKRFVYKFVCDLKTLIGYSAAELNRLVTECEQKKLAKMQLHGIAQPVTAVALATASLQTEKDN
To be noted: protein: recombinant; tags: N-terminal GST; dsDNA, one strand shown. The essentials:
as §1

The target in a further assay is T3, ERG (Homo sapiens, UniProt P11308 1-479).
T3 sequence: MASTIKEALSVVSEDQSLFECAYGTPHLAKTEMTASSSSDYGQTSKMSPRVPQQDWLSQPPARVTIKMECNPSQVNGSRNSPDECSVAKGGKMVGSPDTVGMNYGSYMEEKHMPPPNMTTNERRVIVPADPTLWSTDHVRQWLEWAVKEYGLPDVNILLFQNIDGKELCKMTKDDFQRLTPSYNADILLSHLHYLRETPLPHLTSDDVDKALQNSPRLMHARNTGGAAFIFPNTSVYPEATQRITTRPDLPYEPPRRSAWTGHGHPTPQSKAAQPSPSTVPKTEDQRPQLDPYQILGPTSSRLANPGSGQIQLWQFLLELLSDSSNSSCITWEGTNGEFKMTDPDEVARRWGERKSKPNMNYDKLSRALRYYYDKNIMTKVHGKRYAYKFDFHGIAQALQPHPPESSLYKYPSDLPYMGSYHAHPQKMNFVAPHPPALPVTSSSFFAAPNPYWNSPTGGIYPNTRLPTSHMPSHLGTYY
To be noted: protein: recombinant; tags: N-terminal GST; dsDNA, one strand shown. Put shortly: as §1

In the next assay the target is ETV5 (Homo sapiens, UniProt P41161 1-510). Conditions: protein: recombinant; tags: N-terminal GST; dsDNA, one strand shown. Put shortly: as §1
Sequence of ETV5 (P41161 whole entry): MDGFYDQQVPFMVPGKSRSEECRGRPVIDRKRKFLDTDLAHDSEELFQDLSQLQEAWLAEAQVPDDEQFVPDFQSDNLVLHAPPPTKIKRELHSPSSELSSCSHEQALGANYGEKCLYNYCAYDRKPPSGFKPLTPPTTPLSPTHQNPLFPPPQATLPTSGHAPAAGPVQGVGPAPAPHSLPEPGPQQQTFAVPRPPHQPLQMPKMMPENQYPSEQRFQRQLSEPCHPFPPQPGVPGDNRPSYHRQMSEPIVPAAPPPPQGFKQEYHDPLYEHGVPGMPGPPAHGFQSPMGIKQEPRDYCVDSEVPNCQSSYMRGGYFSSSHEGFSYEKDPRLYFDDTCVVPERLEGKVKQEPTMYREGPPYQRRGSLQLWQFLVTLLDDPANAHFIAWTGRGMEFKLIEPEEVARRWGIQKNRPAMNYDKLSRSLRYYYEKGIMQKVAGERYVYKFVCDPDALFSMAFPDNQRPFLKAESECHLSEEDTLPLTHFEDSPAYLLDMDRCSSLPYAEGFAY
The next assay concerns the target HSF1 (Homo sapiens, UniProt Q00613 1-529). Conditions: protein: recombinant; tags: N-terminal GST; chain copies: 3; dsDNA, one strand shown. Put shortly:
as §1

In the next assay the target is T4, SPIC (Homo sapiens, UniProt Q8N5J4 1-248).
T4 sequence: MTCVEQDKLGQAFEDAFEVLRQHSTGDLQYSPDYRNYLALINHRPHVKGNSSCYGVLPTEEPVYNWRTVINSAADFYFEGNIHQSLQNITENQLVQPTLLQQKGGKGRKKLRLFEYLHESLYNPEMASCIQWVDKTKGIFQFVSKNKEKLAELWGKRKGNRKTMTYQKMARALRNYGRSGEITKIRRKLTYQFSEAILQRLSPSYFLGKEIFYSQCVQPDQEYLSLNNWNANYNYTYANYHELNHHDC
To be noted: protein: recombinant; tags: N-terminal GST; dsDNA, one strand shown. The essentials:
as §1

A further assay has as its target ELF4 (Homo sapiens, UniProt Q99607 1-663). To be noted: protein: recombinant; tags: N-terminal GST; dsDNA, one strand shown. Put shortly:
as §1

Another assay concerns the target T5, ELK4 (Homo sapiens, UniProt P28324-2 1-405).
T5 sequence: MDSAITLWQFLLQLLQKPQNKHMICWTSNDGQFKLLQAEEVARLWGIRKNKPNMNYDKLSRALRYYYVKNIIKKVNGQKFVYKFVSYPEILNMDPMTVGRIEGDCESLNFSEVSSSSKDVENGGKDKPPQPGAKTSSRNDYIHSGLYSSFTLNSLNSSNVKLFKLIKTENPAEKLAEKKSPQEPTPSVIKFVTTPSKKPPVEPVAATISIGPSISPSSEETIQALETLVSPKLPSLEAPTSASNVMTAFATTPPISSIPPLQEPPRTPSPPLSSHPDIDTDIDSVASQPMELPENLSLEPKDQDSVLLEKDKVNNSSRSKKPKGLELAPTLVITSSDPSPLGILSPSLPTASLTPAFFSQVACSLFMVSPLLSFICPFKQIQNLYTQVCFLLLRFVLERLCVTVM
To be noted: protein: recombinant; tags: N-terminal GST; dsDNA, one strand shown. Put shortly: as §1

In another assay the target is T6, ETV2 (Homo sapiens, UniProt O00321 1-342).
T6 sequence: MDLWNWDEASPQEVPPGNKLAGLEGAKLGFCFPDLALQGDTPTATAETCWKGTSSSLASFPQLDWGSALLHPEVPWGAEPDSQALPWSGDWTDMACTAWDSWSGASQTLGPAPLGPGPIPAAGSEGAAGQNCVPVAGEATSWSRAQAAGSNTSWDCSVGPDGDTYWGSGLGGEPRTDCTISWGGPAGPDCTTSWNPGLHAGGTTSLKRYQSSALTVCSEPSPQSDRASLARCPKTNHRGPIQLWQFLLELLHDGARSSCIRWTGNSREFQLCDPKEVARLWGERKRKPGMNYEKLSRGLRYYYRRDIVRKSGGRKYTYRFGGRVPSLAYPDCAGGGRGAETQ
Conditions: protein: recombinant; tags: N-terminal GST; dsDNA, one strand shown. The essentials: as §1

A further assay addresses T7, ELF3 (Homo sapiens, UniProt P78545 1-371).
T7 sequence: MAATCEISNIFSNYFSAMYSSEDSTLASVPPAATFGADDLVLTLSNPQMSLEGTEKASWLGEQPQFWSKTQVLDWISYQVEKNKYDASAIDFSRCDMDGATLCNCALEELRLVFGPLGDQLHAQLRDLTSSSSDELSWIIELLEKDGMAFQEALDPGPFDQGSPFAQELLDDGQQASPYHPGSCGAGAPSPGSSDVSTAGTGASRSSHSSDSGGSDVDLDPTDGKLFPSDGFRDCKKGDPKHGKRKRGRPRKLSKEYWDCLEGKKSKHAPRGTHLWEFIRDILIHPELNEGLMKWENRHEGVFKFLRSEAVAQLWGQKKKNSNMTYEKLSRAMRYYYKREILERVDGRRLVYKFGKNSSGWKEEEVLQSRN
Conditions: protein: recombinant; tags: N-terminal GST; dsDNA, one strand shown. The essentials: as §1

Another assay deals with CRX (Homo sapiens, UniProt O43186 1-299). Conditions: protein: recombinant; tags: N-terminal GST; dsDNA, one strand shown. Put shortly:
as §1

The target in the next assay is ETV1 (Homo sapiens, UniProt P50549 1-477). Conditions: protein: recombinant; tags: N-terminal GST; dsDNA, one strand shown. The essentials:
as §1

Sequence of CRX (O43186 whole entry): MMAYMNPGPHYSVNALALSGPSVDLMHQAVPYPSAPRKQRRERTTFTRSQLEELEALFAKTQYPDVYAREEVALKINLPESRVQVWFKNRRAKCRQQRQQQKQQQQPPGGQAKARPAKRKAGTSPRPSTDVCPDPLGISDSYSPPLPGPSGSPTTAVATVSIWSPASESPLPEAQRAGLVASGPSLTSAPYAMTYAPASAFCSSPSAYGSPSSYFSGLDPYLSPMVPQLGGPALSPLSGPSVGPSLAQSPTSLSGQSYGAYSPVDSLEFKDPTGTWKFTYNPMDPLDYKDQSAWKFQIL
Sequence of ELF4 (Q99607 whole entry): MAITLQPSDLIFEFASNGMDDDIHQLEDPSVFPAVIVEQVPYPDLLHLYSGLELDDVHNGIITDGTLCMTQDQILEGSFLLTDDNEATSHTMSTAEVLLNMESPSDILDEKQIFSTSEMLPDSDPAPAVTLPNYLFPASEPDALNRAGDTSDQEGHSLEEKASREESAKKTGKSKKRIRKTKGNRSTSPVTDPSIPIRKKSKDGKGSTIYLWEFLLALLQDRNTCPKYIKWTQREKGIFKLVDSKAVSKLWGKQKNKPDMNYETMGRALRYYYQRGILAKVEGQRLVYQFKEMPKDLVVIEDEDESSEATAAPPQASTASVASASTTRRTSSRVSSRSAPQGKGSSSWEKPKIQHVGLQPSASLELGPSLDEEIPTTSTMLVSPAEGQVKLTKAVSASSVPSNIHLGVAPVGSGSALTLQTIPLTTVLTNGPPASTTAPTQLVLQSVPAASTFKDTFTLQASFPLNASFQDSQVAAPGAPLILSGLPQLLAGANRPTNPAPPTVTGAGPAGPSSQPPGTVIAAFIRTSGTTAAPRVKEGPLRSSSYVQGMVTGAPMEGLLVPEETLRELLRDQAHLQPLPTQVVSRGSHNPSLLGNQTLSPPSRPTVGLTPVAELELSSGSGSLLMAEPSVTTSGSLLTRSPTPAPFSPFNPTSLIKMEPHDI
Sequence of HSF1 (Q00613 whole entry): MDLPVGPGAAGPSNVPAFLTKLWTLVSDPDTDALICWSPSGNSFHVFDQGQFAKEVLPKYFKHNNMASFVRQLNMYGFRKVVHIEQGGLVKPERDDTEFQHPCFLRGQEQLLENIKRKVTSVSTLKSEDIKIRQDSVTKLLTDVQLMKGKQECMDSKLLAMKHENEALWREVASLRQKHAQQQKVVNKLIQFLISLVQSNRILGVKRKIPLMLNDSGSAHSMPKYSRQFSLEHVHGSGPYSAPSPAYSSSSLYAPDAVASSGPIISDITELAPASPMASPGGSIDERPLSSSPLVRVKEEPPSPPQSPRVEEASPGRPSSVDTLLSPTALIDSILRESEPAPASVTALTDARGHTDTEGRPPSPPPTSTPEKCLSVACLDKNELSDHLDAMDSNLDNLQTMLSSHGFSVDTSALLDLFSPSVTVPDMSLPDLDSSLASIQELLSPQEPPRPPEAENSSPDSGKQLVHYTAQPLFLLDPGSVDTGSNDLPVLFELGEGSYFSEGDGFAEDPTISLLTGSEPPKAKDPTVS
Sequence of ETV1 (P50549 whole entry): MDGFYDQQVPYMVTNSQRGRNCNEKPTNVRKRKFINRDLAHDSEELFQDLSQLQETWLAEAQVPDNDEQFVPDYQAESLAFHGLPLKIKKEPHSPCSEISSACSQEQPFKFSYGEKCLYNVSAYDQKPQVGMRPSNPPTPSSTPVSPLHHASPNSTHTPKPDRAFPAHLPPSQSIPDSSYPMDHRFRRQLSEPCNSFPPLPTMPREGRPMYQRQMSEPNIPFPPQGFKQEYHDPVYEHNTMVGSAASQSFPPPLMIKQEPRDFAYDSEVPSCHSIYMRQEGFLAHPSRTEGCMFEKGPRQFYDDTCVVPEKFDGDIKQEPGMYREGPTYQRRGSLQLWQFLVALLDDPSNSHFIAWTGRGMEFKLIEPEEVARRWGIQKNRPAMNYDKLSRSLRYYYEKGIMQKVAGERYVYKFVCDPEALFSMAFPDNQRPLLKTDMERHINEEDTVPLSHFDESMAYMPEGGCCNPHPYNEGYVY

Turning to ATCGTT, the binding signal is 1.08 fold enrichment (6-mer frequency, TF over GST control) with FLI1; 1.01 fold enrichment (6-mer frequency, TF over GST control) in the assay with GABPA; 1.02 fold enrichment (6-mer frequency, TF over GST control) with ERG; 1 fold enrichment (6-mer frequency, TF over GST control) with ETV5; 1.02 fold enrichment (6-mer frequency, TF over GST control) with HSF1; 1.03 fold enrichment (6-mer frequency, TF over GST control) with SPIC. The binding signal was 1.04 fold enrichment (6-mer frequency, TF over GST control) in the assay with ELF4; 1.12 fold enrichment (6-mer frequency, TF over GST control) in the assay with ELK4; 1.13 fold enrichment (6-mer frequency, TF over GST control) with ETV2; 1.03 fold enrichment (6-mer frequency, TF over GST control) with ELF3; 1.14 fold enrichment (6-mer frequency, TF over GST control) with CRX; 1.06 fold enrichment (6-mer frequency, TF over GST control) with ETV1.
